Reference: the supplement of paper PMC12282887
± gives the standard deviation of the averaged measurements.

Columns and labels:
Assay in all cases: promoter activity interaction Z-score (Lux/OD deviation from empty-vector control); higher = stronger promoter induction by the compound
[1] = tested on: E. coli BW25113 acrABp lux reporter
In short: (§1)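 E. coli BW25113 (wild type or marA, soxS or rob deletion) carrying low-copy luxCDABE promoter reporters grew in 40 µl LB Lennox in 384-well plates at 37°C. Each compound was tested at four 1:2 dilutions in biological duplicates. OD600 and luminescence were read every 30 min for 12 h. Areas were taken over 0–8 h (wild type) or 1–9 h (mutants), and wells below 10% of median growth area were removed. The score is the Z-transformed residual of growth-normalised luminescence fitted against the empty-vector control.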

[2] = tested on: E. coli BW25113 micFp lux reporter
In short: as §1

[3] = tested on: E. coli BW25113 ompFp lux reporter
In short: as §1

[4] = tested on: E. coli BW25113 robp lux reporter
In short: as §1

[5] = tested on: E. coli BW25113 soxSp lux reporter
In short: as §1

[6] = tested on: E. coli BW25113 tolCp lux reporter
In short: as §1

[7] = 24.3 µg/ml, genetic background: wild type
[8] = 24.3 µg/ml, genetic background: ΔmarA
[9] = 24.3 µg/ml, genetic background: Δrob
[10] = 24.3 µg/ml, genetic background: ΔsoxS
[11] = 48.5 µg/ml, genetic background: wild type
[12] = 48.5 µg/ml, genetic background: ΔmarA
[13] = 48.5 µg/ml, genetic background: Δrob
[14] = 48.5 µg/ml, genetic background: ΔsoxS
[15] = 97.1 µg/ml, genetic background: wild type
[16] = 97.1 µg/ml, genetic background: ΔmarA
[17] = 97.1 µg/ml, genetic background: Δrob
[18] = 97.1 µg/ml, genetic background: ΔsoxS
[19] = 194.2 µg/ml, genetic background: wild type
[20] = 194.2 µg/ml, genetic background: ΔmarA
[21] = 194.2 µg/ml, genetic background: Δrob
[22] = 194.2 µg/ml, genetic background: ΔsoxS

SMILES: Cn1c(=O)c2c(ncn2C)n(C)c1=O [Caffeine]
- promoter activity interaction Z-score [1, 7]: -0.0906 ± 0.17
- promoter activity interaction Z-score [1, 8]: 1.25 ± 2.5
- promoter activity interaction Z-score [1, 9]: 0.229 ± 0.12
- promoter activity interaction Z-score [1, 10]: 0.234 ± 0.23
- promoter activity interaction Z-score [1, 11]: 0.0551 ± 0.06
- promoter activity interaction Z-score [1, 12]: 0.244 ± 1.1
- promoter activity interaction Z-score [1, 13]: 0.254 ± 0.35
- promoter activity interaction Z-score [1, 14]: 0.3 ± 0.18
- promoter activity interaction Z-score [1, 15]: 0.0174 ± 0.31
- promoter activity interaction Z-score [1, 16]: 0.17 ± 0.29
- promoter activity interaction Z-score [1, 17]: 0.132 ± 0.014
- promoter activity interaction Z-score [1, 18]: 0.864 ± 1
- promoter activity interaction Z-score [1, 19]: 0.303 ± 0.24
- promoter activity interaction Z-score [1, 20]: -0.0252 ± 0.29
- promoter activity interaction Z-score [1, 21]: 0.0753 ± 0.22
- promoter activity interaction Z-score [1, 22]: 0.762 ± 0.37
- promoter activity interaction Z-score [2, 7]: 1.28 ± 0.39
- promoter activity interaction Z-score [2, 8]: 1.01 ± 0.13
- promoter activity interaction Z-score [2, 9]: 0.0768 ± 0.058
- promoter activity interaction Z-score [2, 10]: 1.65 ± 0.72
- promoter activity interaction Z-score [2, 11]: 2.71 ± 0.15
- promoter activity interaction Z-score [2, 12]: 1.72 ± 0.17
- promoter activity interaction Z-score [2, 13]: -0.0682 ± 0.092
- promoter activity interaction Z-score [2, 14]: 2.27 ± 0.1
- promoter activity interaction Z-score [2, 15]: 3.93 ± 0.29
- promoter activity interaction Z-score [2, 16]: 3.13 ± 0.049
- promoter activity interaction Z-score [2, 17]: -0.0129 ± 0.082
- promoter activity interaction Z-score [2, 18]: 4.2 ± 0.47
- promoter activity interaction Z-score [2, 19]: 9.84 ± 0.76
- promoter activity interaction Z-score [2, 20]: 6.96 ± 1.9
- promoter activity interaction Z-score [2, 21]: 0.216 ± 0.022
- promoter activity interaction Z-score [2, 22]: 9.87 ± 0.2
- promoter activity interaction Z-score [3, 7]: 0.171 ± 0.69
- promoter activity interaction Z-score [3, 8]: 0.0413 ± 0.047
- promoter activity interaction Z-score [3, 9]: 0.636 ± 0.1
- promoter activity interaction Z-score [3, 10]: 0.0579 ± 0.15
- promoter activity interaction Z-score [3, 11]: 0.648 ± 0.61
- promoter activity interaction Z-score [3, 12]: 0.121 ± 0.51
- promoter activity interaction Z-score [3, 13]: -0.106 ± 0.46
- promoter activity interaction Z-score [3, 14]: -0.0276 ± 0.3
- promoter activity interaction Z-score [3, 15]: -0.351 ± 0.49
- promoter activity interaction Z-score [3, 16]: 0.00292 ± 0.16
- promoter activity interaction Z-score [3, 17]: -0.133 ± 0.69
- promoter activity interaction Z-score [3, 18]: 0.291 ± 0.42
- promoter activity interaction Z-score [3, 19]: 0.651 ± 0.51
- promoter activity interaction Z-score [3, 20]: 0.268 ± 0.19
- promoter activity interaction Z-score [3, 21]: 0.227 ± 0.64
- promoter activity interaction Z-score [3, 22]: 0.245 ± 0.21
- promoter activity interaction Z-score [4, 7]: 0.0869 ± 0.41
- promoter activity interaction Z-score [4, 8]: 1.13 ± 1.2
- promoter activity interaction Z-score [4, 9]: 0.442 ± 0.56
- promoter activity interaction Z-score [4, 10]: 1.35 ± 0.27
- promoter activity interaction Z-score [4, 11]: 1.03 ± 0.53
- promoter activity interaction Z-score [4, 12]: -0.488 ± 0.27
- promoter activity interaction Z-score [4, 13]: 0.545 ± 0.89
- promoter activity interaction Z-score [4, 14]: 1.19 ± 0.12
- promoter activity interaction Z-score [4, 15]: -0.142 ± 0.26
- promoter activity interaction Z-score [4, 16]: -0.194 ± 0.34
- promoter activity interaction Z-score [4, 17]: -0.0955 ± 0.42
- promoter activity interaction Z-score [4, 18]: -0.0533 ± 0.92
- promoter activity interaction Z-score [4, 19]: -0.121 ± 0.73
- promoter activity interaction Z-score [4, 20]: -0.257 ± 0.088
- promoter activity interaction Z-score [4, 21]: 0.111 ± 1.4
- promoter activity interaction Z-score [4, 22]: -1.19 ± 0.4
- promoter activity interaction Z-score [5, 7]: -0.0276 ± 0.14
- promoter activity interaction Z-score [5, 8]: 0.29 ± 0.3
- promoter activity interaction Z-score [5, 9]: 0.512 ± 0.15
- promoter activity interaction Z-score [5, 10]: -0.000875 ± 0.083
- promoter activity interaction Z-score [5, 11]: 0.149 ± 0.051
- promoter activity interaction Z-score [5, 12]: 0.331 ± 0.32
- promoter activity interaction Z-score [5, 13]: 0.0369 ± 0.011
- promoter activity interaction Z-score [5, 14]: 0.0413 ± 0.11
- promoter activity interaction Z-score [5, 15]: 0.0939 ± 0.035
- promoter activity interaction Z-score [5, 16]: 0.405 ± 0.044
- promoter activity interaction Z-score [5, 17]: 0.395 ± 0.12
- promoter activity interaction Z-score [5, 18]: 0.167 ± 0.44
- promoter activity interaction Z-score [5, 19]: 0.212 ± 0.044
- promoter activity interaction Z-score [5, 20]: 0.529 ± 0.026
- promoter activity interaction Z-score [5, 21]: 0.257 ± 0.16
- promoter activity interaction Z-score [5, 22]: 0.6 ± 0.85
- promoter activity interaction Z-score [6, 7]: -0.298 ± 0.42
- promoter activity interaction Z-score [6, 8]: 0.922 ± 0.83
- promoter activity interaction Z-score [6, 9]: -0.0951 ± 0.85
- promoter activity interaction Z-score [6, 10]: 0.425 ± 0.39
- promoter activity interaction Z-score [6, 11]: 0.642 ± 1.2
- promoter activity interaction Z-score [6, 12]: 0.724 ± 0.083
- promoter activity interaction Z-score [6, 13]: -0.684 ± 0.056
- promoter activity interaction Z-score [6, 14]: 0.896 ± 0.56
- promoter activity interaction Z-score [6, 15]: 0.921 ± 0.51
- promoter activity interaction Z-score [6, 16]: 0.55 ± 0.57
- promoter activity interaction Z-score [6, 17]: -0.368 ± 0.11
- promoter activity interaction Z-score [6, 18]: 1.64 ± 0.38
- promoter activity interaction Z-score [6, 19]: 1.37 ± 0.41
- promoter activity interaction Z-score [6, 20]: 1.61 ± 1.5
- promoter activity interaction Z-score [6, 21]: 0.892 ± 0.67
- promoter activity interaction Z-score [6, 22]: 0.579 ± 1
